Experimental data from the supplement of paper PMC6555819.

Tests used:
Experiment in all cases: PBM binding z-score (relative to random genomic background probes); higher = stronger binding; sequences stand for … in GC…GCGATTGACAGCGTAGAATGAAGG
[1] = system: PPARg:RXRa DBDmut IVT, anti-RXR (DBD mutation: RXRa K156A/R161A, NR concentration 270 nM, RXRa partner concentration 90 nM)
In short: (§1)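 Ligand-free nuclear receptor dimers were bound for 1 h to custom Agilent 4×180K protein-binding microarrays. Detection used antibodies against each partner (one per run). Binding z-scores rest on regression-normalized fluorescence, with random background probes as the reference.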

[2] = system: PPARg:RXRa IVT, anti-PPARg (NR concentration 270 nM, RXRa partner concentration 90 nM)
In short: as §1

[3] = system: PPARg DBDmut:RXRa IVT, anti-PPARg (DBD mutation: PPARg1 K132A/R137A, NR concentration 270 nM, RXRa partner concentration 90 nM)
In short: as §1

[4] = system: PPARg DBDmut IVT, anti-PPARg (DBD mutation: PPARg1 K132A/R137A, NR concentration 270 nM)
In short: as §1

[5] = system: PPARg homodimer (NR concentration 180 nM)
In short: as §1

[6] = system: PXR:RXRa (NR concentration 270 nM, RXRa partner concentration 90 nM)
In short: as §1

[7] = system: PXR homodimer (NR concentration 270 nM)
In short: as §1

[8] = system: RARa:RXR (NR concentration 270 nM, RXRa partner concentration 90 nM)
In short: as §1

[9] = system: RARa homodimer (NR concentration 270 nM)
In short: as §1

[10] = system: RARb:RXRa (NR concentration 270 nM, RXRa partner concentration 90 nM)
In short: as §1

Sequence: CCTAGCAGGCCAATATGGGTCACTCAAGGCTTGA
- PBM binding z-score [1]: 3.27
- PBM binding z-score [2]: 4.11
- PBM binding z-score [3]: -0.447
- PBM binding z-score [4]: -0.637
- PBM binding z-score [5]: 0.511
- PBM binding z-score [6]: 1.14
- PBM binding z-score [7]: -0.649
- PBM binding z-score [8]: 1.65
- PBM binding z-score [9]: -0.474
- PBM binding z-score [10]: 1.44

Sequence: CGCCCAAGGTCAGAGAGGTCAGTGAATGCCGAGT
- PBM binding z-score [1]: 2.95
- PBM binding z-score [2]: 2.94
- PBM binding z-score [3]: -0.485
- PBM binding z-score [4]: -0.732
- PBM binding z-score [5]: 3.98
- PBM binding z-score [6]: 5.86
- PBM binding z-score [7]: 11.8
- PBM binding z-score [8]: 5.47
- PBM binding z-score [9]: 3.01
- PBM binding z-score [10]: 5.09

Sequence: GCATATAGGTAATACAAGGTGAAAGACCGATTGT
- PBM binding z-score [1]: 3.84
- PBM binding z-score [2]: 3.44
- PBM binding z-score [3]: 0.445
- PBM binding z-score [4]: 0.718
- PBM binding z-score [5]: 0.0891
- PBM binding z-score [6]: 0.523
- PBM binding z-score [7]: -0.102
- PBM binding z-score [8]: 1.49
- PBM binding z-score [9]: 0.624
- PBM binding z-score [10]: 0.568

Sequence: CCTGCTAGGTCATGCTCAGCTAATCTACAGTATG
- PBM binding z-score [1]: 4.78
- PBM binding z-score [2]: 3.37
- PBM binding z-score [3]: 0.405
- PBM binding z-score [4]: 0.309
- PBM binding z-score [5]: 0.827
- PBM binding z-score [6]: 0.957
- PBM binding z-score [7]: -0.979
- PBM binding z-score [8]: 2.05
- PBM binding z-score [9]: -0.229
- PBM binding z-score [10]: 3.75

Sequence: GCTATTAGTTAAAAGGGCAACCGAATGATTCTCG
- PBM binding z-score [1]: 0.433
- PBM binding z-score [2]: 0.998
- PBM binding z-score [3]: 0.676
- PBM binding z-score [4]: -0.168
- PBM binding z-score [5]: 1.15
- PBM binding z-score [6]: 0.537
- PBM binding z-score [7]: 0.39
- PBM binding z-score [8]: 0.874
- PBM binding z-score [9]: 1.2
- PBM binding z-score [10]: 1.97

Sequence: ACTAGCAGGCCATGTTTGGGTCACTCAAACAAAG
- PBM binding z-score [1]: 0.691
- PBM binding z-score [2]: 1.13
- PBM binding z-score [3]: -0.241
- PBM binding z-score [4]: -1.08
- PBM binding z-score [5]: 0.0761
- PBM binding z-score [6]: 0.404
- PBM binding z-score [7]: -0.559
- PBM binding z-score [8]: 1.37
- PBM binding z-score [9]: -0.914
- PBM binding z-score [10]: 1.72

Sequence: TCTTGTAGATCAAGCAGGTTCAGAAAGCCTGAGT
- PBM binding z-score [1]: 1.67
- PBM binding z-score [2]: 0.23
- PBM binding z-score [3]: -0.203
- PBM binding z-score [4]: -0.258
- PBM binding z-score [5]: -0.265
- PBM binding z-score [6]: 1.42
- PBM binding z-score [7]: 0.458
- PBM binding z-score [8]: 0.45
- PBM binding z-score [9]: -0.397
- PBM binding z-score [10]: -0.164

Sequence: CAAACTAGGTCACAGAGGTAAAAGTCCGTGCGTA
- PBM binding z-score [1]: 8.62
- PBM binding z-score [2]: 8.89
- PBM binding z-score [3]: 3.39
- PBM binding z-score [4]: 1.6
- PBM binding z-score [5]: 2.55
- PBM binding z-score [6]: 2.53
- PBM binding z-score [7]: 0.79
- PBM binding z-score [8]: 3.47
- PBM binding z-score [9]: 0.948
- PBM binding z-score [10]: 4.35

Sequence: CTAACTAGGTCAGAACAGGACAGTGAAGGATGAT
- PBM binding z-score [1]: 7.81
- PBM binding z-score [2]: 7.46
- PBM binding z-score [3]: 1.78
- PBM binding z-score [4]: 0.779
- PBM binding z-score [5]: 1.28
- PBM binding z-score [6]: 0.958
- PBM binding z-score [7]: 0.15
- PBM binding z-score [8]: 0.805
- PBM binding z-score [9]: 0.43
- PBM binding z-score [10]: 2.94

Sequence: ATACCAAGGTGATCGTGCGGTCGTTGATACTAAC
- PBM binding z-score [1]: 0.367
- PBM binding z-score [2]: 0.959
- PBM binding z-score [3]: -0.0975
- PBM binding z-score [4]: -0.386
- PBM binding z-score [5]: -0.0029
- PBM binding z-score [6]: 0.16
- PBM binding z-score [7]: 0.0689
- PBM binding z-score [8]: -0.0765
- PBM binding z-score [9]: 0.173
- PBM binding z-score [10]: 0.748

Sequence: CGAACGAGGTCAAGGACAGTGAATCTCCGCACGC
- PBM binding z-score [1]: 5.22
- PBM binding z-score [2]: 5.6
- PBM binding z-score [3]: 0.997
- PBM binding z-score [4]: -0.199
- PBM binding z-score [5]: 2.14
- PBM binding z-score [6]: 4.9
- PBM binding z-score [7]: 0.979
- PBM binding z-score [8]: 5.15
- PBM binding z-score [9]: 0.619
- PBM binding z-score [10]: 5.24

Sequence: CCTTACGGGTCACTGACAGGATATAGCATTTGGA
- PBM binding z-score [1]: 3.33
- PBM binding z-score [2]: 3.54
- PBM binding z-score [3]: 1.02
- PBM binding z-score [4]: 0.966
- PBM binding z-score [5]: 2.23
- PBM binding z-score [6]: 3.03
- PBM binding z-score [7]: 0.183
- PBM binding z-score [8]: 3.85
- PBM binding z-score [9]: 1.33
- PBM binding z-score [10]: 3.95

Sequence: GCAGACAGGTCAAACGCAGGTAACTCAGGGTGGC
- PBM binding z-score [1]: 2.15
- PBM binding z-score [2]: 1.91
- PBM binding z-score [3]: 0.427
- PBM binding z-score [4]: -0.842
- PBM binding z-score [5]: 2
- PBM binding z-score [6]: 3.06
- PBM binding z-score [7]: -0.42
- PBM binding z-score [8]: 4.18
- PBM binding z-score [9]: -0.318
- PBM binding z-score [10]: 4.17

Sequence: CGAACTAGGTCAGAACAGGATAGTGAAGGATGAT
- PBM binding z-score [1]: 7.17
- PBM binding z-score [2]: 7.33
- PBM binding z-score [3]: 2.09
- PBM binding z-score [4]: 2.21
- PBM binding z-score [5]: 1.07
- PBM binding z-score [6]: 0.283
- PBM binding z-score [7]: 0.0335
- PBM binding z-score [8]: 1.12
- PBM binding z-score [9]: 0.743
- PBM binding z-score [10]: 2.97

Sequence: ATCGAAAGCTCGACGAGGTGAGTATACACCGTTT
- PBM binding z-score [1]: -0.441
- PBM binding z-score [2]: 0.00949
- PBM binding z-score [3]: 0.478
- PBM binding z-score [4]: 0.316
- PBM binding z-score [5]: -0.162
- PBM binding z-score [6]: -0.321
- PBM binding z-score [7]: -0.326
- PBM binding z-score [8]: -0.226
- PBM binding z-score [9]: -0.876
- PBM binding z-score [10]: -0.148

Sequence: CCTAACGGGTCACTGACAGGTTATAGCATTTGGA
- PBM binding z-score [1]: 2.22
- PBM binding z-score [2]: 2.71
- PBM binding z-score [3]: -0.265
- PBM binding z-score [4]: -0.262
- PBM binding z-score [5]: 2.61
- PBM binding z-score [6]: 3.02
- PBM binding z-score [7]: 0.336
- PBM binding z-score [8]: 4.05
- PBM binding z-score [9]: 1.31
- PBM binding z-score [10]: 3.48

Sequence: CGTCCAAGGTCAAAGGTCAGTGAAGAGATGACGG
- PBM binding z-score [1]: 4.23
- PBM binding z-score [2]: 5.97
- PBM binding z-score [3]: 1.75
- PBM binding z-score [4]: 2.79
- PBM binding z-score [5]: 4.7
- PBM binding z-score [6]: 7.11
- PBM binding z-score [7]: 1.9
- PBM binding z-score [8]: 8.77
- PBM binding z-score [9]: 2.78
- PBM binding z-score [10]: 6.02

Sequence: ATATGTAGGTTACATCCGGCTCATTCAGGCTATG
- PBM binding z-score [1]: 7.66
- PBM binding z-score [2]: 6.94
- PBM binding z-score [3]: 2.85
- PBM binding z-score [4]: 2.21
- PBM binding z-score [5]: 0.844
- PBM binding z-score [6]: 0.18
- PBM binding z-score [7]: 0.0469
- PBM binding z-score [8]: 0.506
- PBM binding z-score [9]: 0.258
- PBM binding z-score [10]: 1.07

Sequence: TGAATTAGGTTAAAGATCAGGGAACGTGGCGTCG
- PBM binding z-score [1]: 6.08
- PBM binding z-score [2]: 5.63
- PBM binding z-score [3]: 0.86
- PBM binding z-score [4]: 1.43
- PBM binding z-score [5]: 1.58
- PBM binding z-score [6]: 0.403
- PBM binding z-score [7]: 0.276
- PBM binding z-score [8]: 1.12
- PBM binding z-score [9]: 1.04
- PBM binding z-score [10]: 1.19

Sequence: ATCTCTAGCTAAAGTTCAGTGAAAGATCGATAGA
- PBM binding z-score [1]: -0.514
- PBM binding z-score [2]: 0.413
- PBM binding z-score [3]: 0.743
- PBM binding z-score [4]: 0.86
- PBM binding z-score [5]: 1.51
- PBM binding z-score [6]: 1.8
- PBM binding z-score [7]: 1.85
- PBM binding z-score [8]: 1.04
- PBM binding z-score [9]: 1.01
- PBM binding z-score [10]: 2.68

Sequence: TCTAGCAGGCCAGAGGGTCACGCAAGAGGTACGG
- PBM binding z-score [1]: 0.77
- PBM binding z-score [2]: 1.31
- PBM binding z-score [3]: -0.82
- PBM binding z-score [4]: -1.03
- PBM binding z-score [5]: 0.618
- PBM binding z-score [6]: 2.62
- PBM binding z-score [7]: -0.51
- PBM binding z-score [8]: 3.55
- PBM binding z-score [9]: -0.463
- PBM binding z-score [10]: 2.84

Sequence: ATCTCTAGGTAAAAGTTAAGTGAATCCCGAGGAT
- PBM binding z-score [1]: 2.03
- PBM binding z-score [2]: 2.31
- PBM binding z-score [3]: 1.28
- PBM binding z-score [4]: 1.28
- PBM binding z-score [5]: 0.613
- PBM binding z-score [6]: -0.127
- PBM binding z-score [7]: -0.352
- PBM binding z-score [8]: -0.144
- PBM binding z-score [9]: 0.373
- PBM binding z-score [10]: 0.28

Sequence: TCTCGGAGGACAAGAAGGTCAGAGCTTTCCAGAG
- PBM binding z-score [1]: 1.27
- PBM binding z-score [2]: 0.839
- PBM binding z-score [3]: -0.347
- PBM binding z-score [4]: -1
- PBM binding z-score [5]: 0.686
- PBM binding z-score [6]: 1.71
- PBM binding z-score [7]: 1.64
- PBM binding z-score [8]: 1.69
- PBM binding z-score [9]: 0.0458
- PBM binding z-score [10]: 3.07
